Among all 5,500 compounds or so, about 2,000 (36%) were called active. Another 18% or so got no clear call; they are omitted. Rule as the data show it: active = normalized growth mostly below about 0.91 (no sharp cut-off); inconclusive = no clear call, values can overlap the other calls; inactive = mostly above about 0.92. The list shows a part of the results.
Experiment: chemical genetic growth profiling, strain panel (AID 1159580);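 also: tested at 20 µM; growth read once vehicle control cultures reached saturation at 30 °C; 1 = growth at the plate median or of vehicle wells; lower values mean less growth of the strain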
Details: growth OD

Measured: normalized growth

CN1C2CC3C[C@H]1C(O3)C2O (some centres undefined)
inactive: S. cerevisiae deletion strains, locus YAL021C, strain ccr4, active compounds read low 1.01 | S. cerevisiae deletion strains, locus YAL026C, strain drs2, active compounds read low 1.02 | S. cerevisiae deletion strains, locus YAL030W, strain snc1, active compounds read low 0.982 | S. cerevisiae deletion strains, locus YBL061C, strain skt5, active compounds read low 1.02 | S. cerevisiae deletion strains, locus YBR009C, strain hhf1, active compounds read low 1.03 | S. cerevisiae deletion strains, locus YBR021W, strain FUR4, active compounds read low 0.99 | S. cerevisiae deletion strains, locus YBR023C, strain chs3, active compounds read low 1.02 | S. cerevisiae deletion strains, locus YBR171W, strain sec66, active compounds read low 1.03 | S. cerevisiae deletion strains, locus YBR229C, strain ROT2, active compounds read low 1.01 | S. cerevisiae deletion strains, locus YBR231C, strain swc5, active compounds read low 1.01 | S. cerevisiae deletion strains, locus YBR279W, strain paf1, active compounds read low 1.01 | S. cerevisiae deletion strains, locus YCL011C, strain gbp2, active compounds read low 1.02 | S. cerevisiae deletion strains, locus YCL016C, strain dcc1, active compounds read low 1.02 | S. cerevisiae deletion strains, locus YCL029C, strain bik1, active compounds read low 1.04 | S. cerevisiae deletion strains, locus YCL061C, strain MRC1, active compounds read low 1.01 | S. cerevisiae deletion strains, locus YCL069W, strain vba3, active compounds read low 1.01 | S. cerevisiae deletion strains, locus YCR088W, strain abp1, active compounds read low 1.02 | S. cerevisiae deletion strains, locus YDL005C, strain med2, active compounds read low 1.02 | S. cerevisiae deletion strains, locus YDL035C, strain GPR1, active compounds read low 1.02 | S. cerevisiae deletion strains, locus YDL040C, strain nat1, active compounds read low 0.997 | S. cerevisiae deletion strains, locus YDL074C, strain BRE1, active compounds read low 1.04 | S. cerevisiae deletion strains, locus YDL101C, strain DUN1, active compounds read low 1.01 | S. cerevisiae deletion strains, locus YDL185W, strain tfp1, active compounds read low 1.04 | S. cerevisiae deletion strains, locus YDL192W, strain arf1, active compounds read low 1.04 | S. cerevisiae deletion strains, locus YDR001C, strain nth1, active compounds read low 1.02 | S. cerevisiae deletion strains, locus YDR069C, strain doa4, active compounds read low 0.971 | S. cerevisiae deletion strains, locus YDR101C, strain arx1, active compounds read low 1.03 | S. cerevisiae deletion strains, locus YDR137W, strain rgp1, active compounds read low 1.02 | S. cerevisiae deletion strains, locus YDR159W, strain sac3, active compounds read low 0.964 | S. cerevisiae deletion strains, locus YDR162C, strain NBP2, active compounds read low 1.01 | S. cerevisiae deletion strains, locus YDR195W, strain ref2 0.995 | S. cerevisiae deletion strains, locus YDR297W, strain sur2, active compounds read low 0.958 | S. cerevisiae deletion strains, locus YDR318W, strain mcm21, active compounds read low 1.03 | S. cerevisiae deletion strains, locus YDR334W, strain swr1, active compounds read low 1.02 | S. cerevisiae deletion strains, locus YDR335W, strain msn5, active compounds read low 0.982 | S. cerevisiae deletion strains, locus YDR388W, active compounds read low 1.03 | S. cerevisiae deletion strains, locus YDR392W, strain spt3, active compounds read low 0.985 | S. cerevisiae deletion strains, locus YDR502C, strain sam2, active compounds read low 1.02 | S. cerevisiae deletion strains, locus YEL003W, strain gim4, active compounds read low 1.02 | S. cerevisiae deletion strains, locus YEL037C, strain rad23, active compounds read low 1.02 | S. cerevisiae deletion strains, locus YEL061C, strain CIN8 (second series), active compounds read low 1.03 | S. cerevisiae deletion strains, locus YEL061C, strain CIN8, active compounds read low 1.01 | S. cerevisiae deletion strains, locus YER015W, strain faa2, active compounds read low 1.01 | S. cerevisiae deletion strains, locus YER016W, strain bim1, active compounds read low 1.01 | S. cerevisiae deletion strains, locus YER110C, active compounds read low 1.04 | S. cerevisiae deletion strains, locus YER111C, strain swi4, active compounds read low 1.02 | S. cerevisiae deletion strains, locus YER155C, strain BEM2 (second series), active compounds read low 0.994 | S. cerevisiae deletion strains, locus YER155C, strain BEM2, active compounds read low 1 | S. cerevisiae deletion strains, locus YER167W, strain BCK2, active compounds read low 1.01 | S. cerevisiae deletion strains, locus YFR010W, strain ubp6, active compounds read low 1.03 | S. cerevisiae deletion strains, locus YGL078C, strain dbp3, active compounds read low 1.02 | S. cerevisiae deletion strains, locus YGL086W, strain mad1, active compounds read low 1 | S. cerevisiae deletion strains, locus YGL167C, strain pmr1, active compounds read low 1.02 | S. cerevisiae deletion strains, locus YGL173C, strain kem1, active compounds read low 1.02 | S. cerevisiae deletion strains, locus YGL227W, strain vid30, active compounds read low 1.01 | S. cerevisiae deletion strains, locus YGL240W, strain doc1, active compounds read low 0.972 | S. cerevisiae deletion strains, locus YGL248W, strain PDE1, active compounds read low 1.01 | S. cerevisiae deletion strains, locus YGL253W, strain hxk2, active compounds read low 1.01 | S. cerevisiae deletion strains, locus YGR078C, strain PAC10, active compounds read low 1.02 | S. cerevisiae deletion strains, locus YGR135W, strain pre9, active compounds read low 1.02 | S. cerevisiae deletion strains, locus YGR252W, strain gcn5, active compounds read low 1.02 | S. cerevisiae deletion strains, locus YHR013C, strain ard1, active compounds read low 1.01 | S. cerevisiae deletion strains, locus YHR027C, strain rpn1, active compounds read low 1 | S. cerevisiae deletion strains, locus YHR030C, strain SLT2, active compounds read low 1.01 | S. cerevisiae deletion strains, locus YHR079C, strain IRE1 (second series), active compounds read low 1.03 | S. cerevisiae deletion strains, locus YHR094C, strain hxt1, active compounds read low 1.03 | S. cerevisiae deletion strains, locus YHR129C, strain ARP1, active compounds read low 1 | S. cerevisiae deletion strains, locus YHR142W, strain chs7, active compounds read low 1.04 | S. cerevisiae deletion strains, locus YHR200W, strain rpn10, active compounds read low 1.02 | S. cerevisiae deletion strains, locus YIL066C, strain RNR3, active compounds read low 1.01 | S. cerevisiae deletion strains, locus YIL073C, strain SPO22, active compounds read low 1.08 | S. cerevisiae deletion strains, locus YIL125W, strain kgd1, active compounds read low 1.02 | S. cerevisiae deletion strains, locus YIR030C, strain dcg1, active compounds read low 1.03 | S. cerevisiae deletion strains, locus YJL092W, strain hpr5, active compounds read low 1.02 | S. cerevisiae deletion strains, locus YJL095W, strain BCK1 (second series), active compounds read low 0.985 | S. cerevisiae deletion strains, locus YJL095W, strain BCK1, active compounds read low 1.01 | S. cerevisiae deletion strains, locus YJL115W, strain asf1, active compounds read low 1.03 | S. cerevisiae deletion strains, locus YJL129C, strain trk1, active compounds read low 1.04 | S. cerevisiae deletion strains, locus YJL134W, strain LCB3, active compounds read low 1.01 | S. cerevisiae deletion strains, locus YJL154C, strain vps35, active compounds read low 1.01 | S. cerevisiae deletion strains, locus YJL164C, strain tpk1, active compounds read low 0.999 | S. cerevisiae deletion strains, locus YJL166W, strain qcr8, active compounds read low 0.996 | S. cerevisiae deletion strains, locus YJL168C, strain set2, active compounds read low 1.02 | S. cerevisiae deletion strains, locus YJL187C, strain SWE1 (second series), active compounds read low 1.01 | S. cerevisiae deletion strains, locus YJL187C, strain SWE1, active compounds read low 0.969 | S. cerevisiae deletion strains, locus YJR043C, strain POL32, active compounds read low 0.999 | S. cerevisiae deletion strains, locus YJR075W, strain HOC1, active compounds read low 1.01 | S. cerevisiae deletion strains, locus YKL009W, strain mrt4, active compounds read low 1.02 | S. cerevisiae deletion strains, locus YKL068W, active compounds read low 1.03 | S. cerevisiae deletion strains, locus YKL085W, strain MDH1 (second series), active compounds read low 1.01 | S. cerevisiae deletion strains, locus YKL085W, strain MDH1, active compounds read low 1.01 | S. cerevisiae deletion strains, locus YKL160W, strain elf1, active compounds read low 1 | S. cerevisiae deletion strains, locus YKL190W, strain CNB1, active compounds read low 1.01 | S. cerevisiae deletion strains, locus YKR001C, strain vps1, active compounds read low 1.03 | S. cerevisiae deletion strains, locus YKR026C, strain gcn3, active compounds read low 1.01 | S. cerevisiae deletion strains, locus YKR091W, strain srl3, active compounds read low 1.01 | S. cerevisiae deletion strains, locus YLL001W, strain dnm1, active compounds read low 1.03 | S. cerevisiae deletion strains, locus YLL026W, active compounds read low 1.01 | S. cerevisiae deletion strains, locus YLL041C, strain sdh2, active compounds read low 0.997 | S. cerevisiae deletion strains, locus YLR027C, strain aat2, active compounds read low 0.975 | S. cerevisiae deletion strains, locus YLR039C, strain RIC1, active compounds read low 1.07 | S. cerevisiae deletion strains, locus YLR058C, strain SHM2, active compounds read low 1.01 | S. cerevisiae deletion strains, locus YLR102C, strain apc9, active compounds read low 1.04 | S. cerevisiae deletion strains, locus YLR221C, strain rsa3, active compounds read low 1.01 | S. cerevisiae deletion strains, locus YLR258W, strain gsy2, active compounds read low 0.983 | S. cerevisiae deletion strains, locus YLR262C, strain YPT6 (second series), active compounds read low 1.05 | S. cerevisiae deletion strains, locus YLR262C, strain YPT6, active compounds read low 1.08 | S. cerevisiae deletion strains, locus YLR268W, strain sec22, active compounds read low 1.03 | S. cerevisiae deletion strains, locus YLR320W, strain mms22, active compounds read low 1.02 | S. cerevisiae deletion strains, locus YLR330W, strain CHS5, active compounds read low 1.01 | S. cerevisiae deletion strains, locus YLR342W, strain FKS1 (second series), active compounds read low 1 | S. cerevisiae deletion strains, locus YLR342W, strain FKS1, active compounds read low 1.01 | S. cerevisiae deletion strains, locus YLR357W, strain rsc2, active compounds read low 1.03 | S. cerevisiae deletion strains, locus YLR370C, strain arc18, active compounds read low 0.979 | S. cerevisiae deletion strains, locus YLR371W, strain rom2, active compounds read low 1.02 | S. cerevisiae deletion strains, locus YLR384C, strain iki3, active compounds read low 1 | S. cerevisiae deletion strains, locus YLR418C, strain cdc73, active compounds read low 1.03 | S. cerevisiae deletion strains, locus YML016C, strain PPZ1, active compounds read low 1.02 | S. cerevisiae deletion strains, locus YML032C, strain rad52, active compounds read low 1.02 | S. cerevisiae deletion strains, locus YML120C, strain ndi1, active compounds read low 1.03 | S. cerevisiae deletion strains, locus YML124C, strain tub3, active compounds read low 1.03 | S. cerevisiae deletion strains, locus YMR058W, strain fet3, active compounds read low 1.02 | S. cerevisiae deletion strains, locus YMR078C, strain ctf18, active compounds read low 1.03 | S. cerevisiae deletion strains, locus YMR125W, strain sto1, active compounds read low 1.01 | S. cerevisiae deletion strains, locus YMR129W, active compounds read low 0.986 | S. cerevisiae deletion strains, locus YMR205C, strain PFK2, active compounds read low 0.974 | S. cerevisiae deletion strains, locus YMR223W, strain ubp8, active compounds read low 1.03 | S. cerevisiae deletion strains, locus YMR231W, strain pep5, active compounds read low 0.988 | S. cerevisiae deletion strains, locus YMR307W, strain GAS1, active compounds read low 0.99 | S. cerevisiae deletion strains, locus YNL067W, strain RPL9B, active compounds read low 1 | S. cerevisiae deletion strains, locus YNL071W, strain lat1, active compounds read low 1.02 | S. cerevisiae deletion strains, locus YNL153C, strain GIM3, active compounds read low 1.01 | S. cerevisiae deletion strains, locus YNL209W, strain ssb2, active compounds read low 1.01 | S. cerevisiae deletion strains, locus YNL233W, strain BNI4, active compounds read low 1.01 | S. cerevisiae deletion strains, locus YNL248C, strain rpa49, active compounds read low 1.02 | S. cerevisiae deletion strains, locus YNL250W, strain rad50, active compounds read low 1.03 | S. cerevisiae deletion strains, locus YNL271C, strain bni1, active compounds read low 1.03 | S. cerevisiae deletion strains, locus YNL298W, strain CLA4, active compounds read low 1.02 | S. cerevisiae deletion strains, locus YNL307C, strain MCK1, active compounds read low 1.05 | S. cerevisiae deletion strains, locus YNL322C, strain KRE1 (second series), active compounds read low 1.02 | S. cerevisiae deletion strains, locus YNR049C, strain mso1, active compounds read low 0.982 | S. cerevisiae deletion strains, locus YNR052C, strain pop2, active compounds read low 1.01 | S. cerevisiae deletion strains, locus YOL012C, strain htz1 1.37 | S. cerevisiae deletion strains, locus YOL147C, strain pex11, active compounds read low 1.03 | S. cerevisiae deletion strains, locus YOR001W, strain rrp6, active compounds read low 0.987 | S. cerevisiae deletion strains, locus YOR061W, strain CKA2, active compounds read low 1.02 | S. cerevisiae deletion strains, locus YOR069W, strain VPS5, active compounds read low 1.01 | S. cerevisiae deletion strains, locus YOR070C, strain gyp1, active compounds read low 1.01 | S. cerevisiae deletion strains, locus YOR080W, strain dia2, active compounds read low 1.02 | S. cerevisiae deletion strains, locus YOR083W, strain WHI5, active compounds read low 1 | S. cerevisiae deletion strains, locus YOR106W, strain vam3, active compounds read low 1.03 | S. cerevisiae deletion strains, locus YOR136W, strain idh2, active compounds read low 1.03 | S. cerevisiae deletion strains, locus YOR144C, strain elg1, active compounds read low 1.03 | S. cerevisiae deletion strains, locus YOR184W, strain ser1, active compounds read low 1.04 | S. cerevisiae deletion strains, locus YOR265W, strain rbl2, active compounds read low 1.01 | S. cerevisiae deletion strains, locus YOR270C, strain vph1, active compounds read low 1.04 | S. cerevisiae deletion strains, locus YOR290C, strain snf2, active compounds read low 0.99 | S. cerevisiae deletion strains, locus YOR316C, strain cot1, active compounds read low 1.04 | S. cerevisiae deletion strains, locus YPL051W, strain arl3, active compounds read low 1.01 | S. cerevisiae deletion strains, locus YPL078C, strain atp4, active compounds read low 1.02 | S. cerevisiae deletion strains, locus YPL106C, strain sse1, active compounds read low 0.995 | S. cerevisiae deletion strains, locus YPL240C, strain hsp82, active compounds read low 0.997 | S. cerevisiae deletion strains, locus YPL241C, strain CIN2, active compounds read low 1.01 | S. cerevisiae deletion strains, locus YPR119W, strain clb2, active compounds read low 1.03 | S. cerevisiae deletion strains, locus YPR141C, strain kar3, active compounds read low 1.04 | S. cerevisiae deletion strains, locus YPR163C, strain tif3, active compounds read low 1.04 | S. cerevisiae deletion strains, locus YPR167C, strain met16, active compounds read low 1.02 | S. cerevisiae deletion strains, strain wtn01, active compounds read low 1.04 | S. cerevisiae strains, strain wild type, active compounds read low 1.02

From PubChem BioAssay AID1159580 (chemical genetic matrix, 2015)
